Rows were chosen to be rich in hits. Some 3.6% of all compounds tested hit in one or more screens of this group.
OvCa metastasis – Primary qHTS assay for Inhibitors of ovarian cancer metastasis using an organotypic tumor microenvironment (TME) model | AID 1963576, 2024 | Potency, µM (top dose mostly 45.8 µM), hits mostly inhibitors | SKOV3ip1-GFP adhesion/invasion on 3D omental model, fluorescence | 46,000 tested, 0.1% active; also: nearly all actives have a fitted effect of over 65% in size
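Adhesion/invasion was scored as fixed GFP-labeled SKOV3ip1 cell counts (488/509 nm), normalized to DMSO and tomatine controls. Cancer cells in serum-free medium, with four compound doses (0.36-46 umol/L), sat 2 hr at RT then 16 hr at 37 C on a 48 hr fibroblast/mesothelial/ECM culture.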
NTMT1 inh – Primary qHTS for Inhibitors of N-terminal methyltransferase 1 (NTMT1): MTaseGlo Assay; N-terminal Xaa-Pro-Lys N-methyltransferase 1 (Homo sapiens), Q9BV86; NTMT1 MTase-Glo SAH luminescence, purified enzyme; Potency, µM (highest dose often 114 µM), usual class: inhibitors; 59,000 tested, 2.5% active; also: nearly all actives have a fitted effect of over 65% in size
DYRK1A inh-1 – Assay for Inhibitors of Dual-Specificity Tyrosine-(Y)-Phosphorylation Regulated Kinase 1A (Kinase-Glo assay); 100 tested, 80% active; AID 2705, 2010; shares compounds with NTMT1 inh; recombinant DYRK1A, Kinase-Glo ATP depletion luminescence; Potency, µM (titrated, usually from 76.9 µM), hits mostly inhibitors
CLK4 inh – Kinase Inhibition Study on Inhibitors of CDC-like Kinase 4 (Reaction Biology data): SAR round 2. shares compounds with NTMT1 inh. Reaction Biology kinase assay, 10 uM ATP. Potency, µM, hits mostly inhibitors. 65 tested, 100% active. AID 504421, 2011; calls by dose curve
DYRK1A inh-2 – Kinase Inhibition Study on Inhibitors of Dyrk1a (Reaction Biology data); 65 tested, 90% active; AID 504424, 2011; Potency, µM, usual class: inhibitors; Reaction Biology kinase assay, 10 uM ATP; shares compounds with NTMT1 inh;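 active = compounds that showed inhibition of Dyrk1a and received a fitted potency; inactive = compounds that showed no inhibition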
CLK2 RBC – Kinase Inhibition Study on Inhibitors of CDC-like Kinase 2 (Reaction Biology data). Potency, µM, actives largely listed as inhibitors. 65 tested, 90% active. AID 504427, 2011. shares compounds with NTMT1 inh. Reaction Biology kinase assay, 10 uM ATP;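 active = compound that inhibits Clk2 kinase in the dose series, with an IC50 potency reported; inactive = no inhibition seen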
CLK3 RBC – Kinase Inhibition Study on Inhibitors of CDC-like Kinase 3 (Reaction Biology data); Potency, µM, usual class: inhibitors; shares compounds with NTMT1 inh; recombinant CLK3 kinase assay, 10 uM ATP; 65 tested, 40% active;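 active = compounds that inhibited Clk3 enough in the ten-dose series to give a half-maximal potency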
DYRK1B RBC – Kinase Inhibition Study on Inhibitors of Dyrk1b (Reaction Biology data); shares compounds with NTMT1 inh; Recombinant Dyrk1b kinase assay, 10 uM ATP; Potency, µM, most hits filed as inhibitors; 65 tested, 80% active;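 active = compounds whose dose response shows an inhibitor phenotype against the kinase Dyrk1b; inactive = compounds showing no inhibitor phenotype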
Target sequence (Q9Y463 whole entry, looked up): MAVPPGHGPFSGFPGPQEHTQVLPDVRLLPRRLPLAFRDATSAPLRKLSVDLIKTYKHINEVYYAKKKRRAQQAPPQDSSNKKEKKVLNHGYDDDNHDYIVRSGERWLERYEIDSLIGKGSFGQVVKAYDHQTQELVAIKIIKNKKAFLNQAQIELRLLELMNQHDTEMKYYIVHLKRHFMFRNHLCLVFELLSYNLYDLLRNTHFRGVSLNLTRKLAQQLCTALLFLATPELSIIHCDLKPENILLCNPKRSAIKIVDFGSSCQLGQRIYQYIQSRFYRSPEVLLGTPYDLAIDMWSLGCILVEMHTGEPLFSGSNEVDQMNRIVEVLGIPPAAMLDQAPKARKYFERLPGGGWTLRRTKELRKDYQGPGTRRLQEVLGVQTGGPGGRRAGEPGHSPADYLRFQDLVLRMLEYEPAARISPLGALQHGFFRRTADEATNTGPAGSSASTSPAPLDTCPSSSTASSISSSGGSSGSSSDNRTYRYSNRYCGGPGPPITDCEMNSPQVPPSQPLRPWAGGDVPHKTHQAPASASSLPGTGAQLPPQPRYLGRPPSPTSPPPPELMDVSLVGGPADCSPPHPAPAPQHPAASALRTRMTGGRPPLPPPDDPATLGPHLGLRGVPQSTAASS
CLK1 inh – Kinase Inhibition Study on Inhibitors of CDC-like Kinase 1 (Reaction Biology data); shares compounds with NTMT1 inh; recombinant Clk1 kinase assay, 10 uM ATP; Potency, µM, most hits filed as inhibitors; 65 tested, 90% active;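 active = compounds that block the splicing kinase Clk1 enough to give a fitted half-inhibition concentration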
Sfp qHTS opt – qHTS Assay for Inhibitos of Bacillus subtilis Sfp phosphopantetheinyl transferase (PPTase): Chemistry Optimization Followup; shares compounds with NTMT1 inh; purified Sfp PPTase enzyme activity, qHTS; Potency, µM (titrated, usually from 114 µM), hits mostly inhibitors; 230 tested, 78% active
Bsub HM489 growth – qHTS for Inhibitos of Bacillus subtilis Sfp phosphopantetheinyl transferase (PPTase): Chemistry Optimization Followup in B. Subtilis HM489. Potency, µM (titrated, usually from 114 µM), actives largely listed as inhibitors. shares compounds with NTMT1 inh. B. subtilis HM489 (acpS-) growth, BacTiter-Glo, 5 h. 220 tested, 50% active
Sfp gel opt – Gel-Based Assay for Inhibitos of Bacillus subtilis Sfp phosphopantetheinyl transferase (PPTase): Chemistry Optimization Followup; shares compounds with NTMT1 inh; purified Sfp PPTase, gel-based product detection; Potency, µM (series often up to 250 µM), actives largely listed as inhibitors; 220 tested, 54% active
Sfp SAR2 – qHTS Assay for Inhibitors of Bacillus subtilis Sfp phosphopantetheinyl transferase (PPTase): SAR Round 2 | shares compounds with NTMT1 inh | 230 tested, 87% active | Potency, µM (titrated, usually from 57.1 µM), actives largely listed as inhibitors | purified Sfp enzyme, PPTase activity, qHTS
HSD17B4 inh – Extended Characterization of HPGD Inhibitors: Counterscreen Against HSD17b4; shares compounds with NTMT1 inh; purified HSD17B4, estradiol/NAD+, NADH fluorescence; Potency, µM (titrated, usually from 57.1 µM), usual class: inhibitors; 230 tested, 10% active
ALDH1A1 inh – Extended Characterization of HPGD Inhibitors: Counterscreen Against ALDH1A1; shares compounds with NTMT1 inh; recombinant ALDH1A1, NADH fluorescence, propionaldehyde/NAD+; Potency, µM (series often up to 57.1 µM), hits mostly inhibitors; 230 tested, 93% active; AID 743195, 2013
NNMT inh – Counterscreen qHTS for Inhibitors of N-terminal methyltransferase 1 (NTMT1): NNMT MTaseGlo assay. shares compounds with NTMT1 inh. NNMT MTase-Glo luminescence, SAH detection. Potency, µM (titrated, usually from 57.1 µM), hits mostly inhibitors. 120 tested, 10% active. AID 1645878, 2021
A number is an active result; . = inactive; ? = inconclusive; / = no result given; ! = repeats disagree; [ ] = dose if it differs, or a comment. Unless noted, calls follow the shape of the dose curve; as a rule, active = well fitted curve in the direction sought with a large enough effect; inconclusive = small, poorly fitted or top-dose-only effect, or another doubt; inactive = no such curve, though single readings can be large; an effect the other way counts as inactive or inconclusive.

SMILES	OvCa metastasis	NTMT1 inh	DYRK1A inh-1	others
Cc1occc1CNc1ncnc2ccc(-c3ccc4c(c3)OCO4)cc12	/	?	0.092µM	CLK4 inh=0.047;DYRK1A inh-2=0.057µM;CLK2 RBC=2.7µM;CLK3 RBC=6.5µM;DYRK1B RBC=0.43µM;CLK1 inh=0.086µM
O=C(Nc1ccccc1)N1CCN(Cc2ccc3ccccc3n2)CC1	/	.	/
c1nc(NCc2ccoc2)c2cc(-c3ccc4c(c3)OCO4)ccc2n1	/	?	0.092µM	CLK4 inh=0.038;DYRK1A inh-2=0.13µM;CLK2 RBC=0.88µM;CLK3 RBC=4.7µM;DYRK1B RBC=0.94µM;CLK1 inh=0.11µM
Cc1cccc(CNc2ncnc3ccc(-c4cccc(Cl)c4)cc23)c1	/	.	/
c1c[nH]c(CNc2ncnc3ccc(-c4ccc5c(c4)OCO5)cc23)n1	/	.	0.37µM	CLK4 inh=0.034;DYRK1A inh-2=0.15µM;CLK2 RBC=3.6µM;CLK3 RBC=15µM;DYRK1B RBC=1.1µM;CLK1 inh=0.19µM
CCOC(=O)CCN(C(=O)c1ccc2c(c1)nc(CNc1ccc(C(=N)N)cc1)n2C)c1ccccn1	/	.	/
O=C(Nc1nnc(-c2ccncc2)s1)NC12CC3CC(CC(C3)C1)C2	/	.	/
Cc1ccsc1CNc1ncnc2ccc(-c3ccc4c(c3)OCO4)cc12	/	.	0.082µM	CLK4 inh=0.035;DYRK1A inh-2=0.035µM;CLK2 RBC=2.2µM;CLK3 RBC=6.6µM;DYRK1B RBC=0.51µM;CLK1 inh=0.069µM
C[C@@H]1CC[C@]2(C)C(C[C@@H](O)[C@H](O)[C@]23CO3)[C@@]1(C)CCc1ccoc1 (stereo not given in full)	/	.	/
c1nc(OCc2cnc[nH]2)c2cc(-c3ccc4c(c3)OCO4)ccc2n1	/	.	8.2µM
O=C(Nc1ccccc1)C1CCN(c2ncc(-c3ccc4c(c3)OCCCO4)s2)CC1	/	.	/
Cc1cc(CS(=O)(=O)c2ccccc2)cc(OCc2ccc(CN3CCC[C@@H]3CO)cc2)c1	/	8.9µM!	/	NNMT inh=.
COc1cc(N2CCC(O)CC2)ccc1Nc1nc(Nc2ccccc2S(=O)(=O)C(C)C)c2[nH]cnc2n1	/	.	/	NNMT inh=?
O=c1cc(CN2CCOCC2)occ1OCCCCCSc1ccnc2cc(C(F)(F)F)ccc12	.	?	/
Cc1cccc(-c2ccc3ncnc(NCc4cc(C)cs4)c3c2)c1	/	.	/
COc1cccc(NC(=S)N2CCN(c3cccc(Cl)c3Cl)CC2)n1	/	?	/	Sfp qHTS opt=?;Bsub HM489 growth=?;Sfp gel opt=?;Sfp SAR2=5.8µM;HSD17B4 inh=.;ALDH1A1 inh=1.2µM
O=C(Cc1c(F)cccc1F)Nc1cc(OCc2ccc(Cl)cc2)ccn1	/	.	/	NNMT inh=?
C[C@@]12CC[C@@H]3[C@@](CC[C@H]4[C@@]3(C)CCC[C@@]4(C)C(=O)O)(CC1=O)C2	/	.	/
CCOC(=O)CCNc1cc(N2CCc3ccccc3CC2)nc(-c2ccccn2)n1	/	.	/
c1csc(CNc2ncnc3cc(-c4ccc5c(c4)OCO5)ccc23)c1	/	.	/
Cc1ccc(CNc2ncnc3ccc(-c4ccc5c(c4)OCO5)cc23)s1	/	.	0.52µM	CLK4 inh=0.12;DYRK1A inh-2=1.2µM;CLK2 RBC=15µM;CLK3 RBC=.;DYRK1B RBC=15µM;CLK1 inh=0.89µM
c1csc(CNc2ncnc3ccc(-c4ccoc4)cc23)c1	/	?	1.5µM
Cc1cccc(CNc2ncnc3ccc(-c4ccc5c(c4)OCO5)cc23)c1	/	.	/
CC(=O)OC(C)(C)/C=C/C(=O)[C@](C)(O)C1[C@H](O)C[C@@]2(C)[C@@H]3CC=C4[C@@H](C[C@H](O[C@@H]5O[C@H](CO)[C@@H](O)[C@H](O)[C@H]5O)C(=O)C4(C)C)[C@]3(C)C(=O)C[C@]12C (stereo not given in full)	/	.[12.6 µM]	/
Cc1noc(C)c1-c1ccc2ncnc(NCc3ccccc3F)c2c1	/	.	/
